Results filed as inconclusive are left out. Activity calls are given as the source filed them. Calls come from the whole dose curve; as a rule, active = well fitted inhibition curve with a large enough effect; inconclusive = small, poorly fitted or top-dose-only effect; inactive = no such curve, though single readings can be large or run the other way.
Assay: Acumen qHTS Assay for Inhibitors of the mTORC1 Signaling Pathway in WT MEF Cells: Hit Validation; note: nearly all actives have a fitted effect of over 60% in size;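 for activity change, negative = inhibition: phospho-rpS6 Ser235/236 immunofluorescence normalised to propidium iodide cell stain; percent of cells above a cutoff set by 7.5 nM rapamycin treated wells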
Details: Acumen imaging; series mostly up to 37.3 µM; activity change, negative = inhibition: at the top concentration
Outline: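 Read-out is immunofluorescent phospho-rpS6 (Ser235/236) normalised to PI-stained cell number, reported as % active cells using a 7.5 nM rapamycin threshold. Cells: WT or Tsc2-/-, p53-/- MEFs, compound-exposed 24 h at 37C; PI count also tracks viability.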
Potency is the fitted concentration of half-maximal effect.

Row | SMILES | activity change, negative = inhibition | Potency
1 | COc1ccc2c(CNCCc3cccs3)c(C(=O)O)n(Cc3ccc(F)cc3Cl)c2c1 | -2.41% (inactive) | –
2 | CCc1ccc(-c2nc(CSCC(=O)NCc3ccc(C)cc3)c(C)o2)cc1 | 34.2% (inactive) | –
3 | CCCCNC(=O)CSc1nc2nc(C)c(Cc3ccccc3C)c(C)n2n1 | 17.8% (inactive) | –
4 | COc1ccc(N2CCN(C(=O)C(C)n3nc(C)c4sc5ccccc5c4c3=O)CC2)cc1 (stereo not given) | 36.9% (inactive) | –
5 | Cc1ccc(NC(=O)CSc2ncc3c(n2)-c2ccccc2N(C)S3(=O)=O)c(Cl)c1 | -9.36% (inactive) | –
6 | O=C(CS(=O)(=O)c1cccc2nsnc12)NCc1ccc(Cl)cc1 | 44.4% (inactive) | –
7 | CC(=O)N1CCCc2cc(S(=O)(=O)N(Cc3ccccc3)C(C)C)ccc21 | -14.5% (inactive) | –
8 | COC(=O)c1cc2sc(C)cc2n1Cc1ccccc1 | -15.3% (inactive) | –
9 | Cc1cc(C)c(NC(=O)C2CCN(c3nc4ccccc4n4cccc34)CC2)c(C)c1 | -22.3% (inactive) | –
10 | Cc1ccc([C@H]2Nc3ccc(S(=O)(=O)Nc4cccc(Cl)c4C)cc3[C@H]3C=CC[C@H]32)cc1 | -1.13% (inactive) | –
11 | CCC(C)NC(=O)c1sc2nc(C)c(C(=O)Nc3ccc(C)cc3C)c(-c3ccc(Cl)cc3)c2c1N (stereo not given) | 13.2% (inactive) | –
12 | COc1ccccc1-c1noc(CSc2nc3ccc(C)cc3[nH]2)n1 | -21.8% (inactive) | –
13 | CCS(=O)(=O)c1ncc(Cl)c(C(=O)NCc2ccccc2)n1 | – | 3.29 µM (active)
14 | O=C(CC1(O)C(=O)N(CCc2ccccc2)c2ccc(Br)cc21)c1ccccc1O (stereo not given) | -24.1% (inactive) | –
15 | CN1CCN(C2(CNC(=O)COc3ccc(C(C)(C)C)cc3)CCCCC2)CC1 | -2.29% (inactive) | –
16 | CCCCn1c(=N)n(CCOc2ccccc2OC)c2ccccc21 | – | 11.7 µM (active)
17 | O=C(Nc1ccc2oc(-c3ccc4ccccc4c3)nc2c1)c1cc(Br)ccc1Cl | – | 13.1 µM (active)
18 | O=S(=O)(c1ccccc1)n1nc(-c2ccc(Cl)cc2)nc1NCc1ccccc1 | -20.8% (inactive) | –
19 | COCc1oc2ccc(NS(=O)(=O)c3ccc(C)cc3)cc2c1C(=O)OC | – | 5.85 µM (active)
20 | CC[C@H](CO)Nc1nc(NCc2ccccc2)c2ncn(C(C)C)c2n1 | -51.5% (inactive) | –

Row | SMILES | activity change, negative = inhibition | Potency
21 | CCc1ccccc1NC(=O)CSCc1cnn(-c2ccccc2)c1-n1cccc1 | -1.53% (inactive) | –
22 | CCCC1=Nc2cc(C(=O)NC3CCCC3)ccc2Sc2ccc(C)cc21 | – | 0.736 µM (active)
23 | CCOCc1cc(CN2CCN(c3ccccc3OC)CC2)c(O)c2ncccc12 | 3.82% (inactive) | –
24 | CC(C)(C)c1ccc(C2NC(=O)c3n[nH]c(-c4cccs4)c32)cc1 (stereo not given) | 40.3% (inactive) | –
25 | CCOc1ccc(-c2cnc(NCc3ccc(C(F)(F)F)cc3)n2C)cc1 | -3.05% (inactive) | –
26 | Cc1cccc(Nc2nnc(-c3ccc(C)c(S(=O)(=O)N4CCN(C)CC4)c3)c3ccccc23)c1 | 46.8% (inactive) | –
27 | Cn1nnnc1SCCCNCc1cccc(OCc2ccc(Cl)cc2)c1 | 88% (inactive) | –
28 | COc1ccccc1NC(=O)CSc1ccc(-c2ccccn2)nn1 | -12.8% (inactive) | –
29 | O=S(=O)(NCC(c1ccco1)N1CCN(c2ccc(F)cc2)CC1)c1ccccc1 (stereo not given) | 2.11% (inactive) | –
30 | CCCN1C(=O)C(Cc2nc3ccccc3c(=O)n2CC)c2ccccc21 (stereo not given) | 44% (inactive) | –
31 | Cc1nn(CCCC(=O)NCc2ccccc2)c(=O)c2c1sc1ccccc12 | 38.6% (inactive) | –
32 | O=C(Nc1ccc(Cl)cc1)C1CCC(CNS(=O)(=O)c2ccc(Br)s2)CC1 (stereo not given) | -8.29% (inactive) | –
33 | Cc1ccc(S(=O)(=O)Nc2ccc3c(c2)c(C(=O)OC(C)C)c(C)n3S(=O)(=O)c2ccc(C)cc2)cc1 | 0.763% (inactive) | –
34 | COc1ccc(-c2n[nH]c3c2C(c2ccc(O)cc2)N(c2ccc(Br)cc2)C3=O)cc1 (stereo not given) | -28.7% (inactive) | –
35 | COc1cccc(/C=C(\C#N)c2nc3ccc(C)cc3[nH]2)c1 | -27.4% (inactive) | –
36 | CCN1CCC(N(Cc2ccc(F)cc2)C(=O)Nc2ccc(C)c(F)c2)CC1 | -11.5% (inactive) | –
37 | COc1ccc(NC(=O)C(NC(=O)/C=C\c2ccc3c(c2)OCO3)c2ccccc2)cc1 (stereo not given) | -25.3% (inactive) | –
38 | COc1ccc(N(Cc2ccccc2)C(=O)c2nc(S(C)(=O)=O)ncc2Cl)cc1 | – | 2.07 µM (active)
39 | O=C(Cn1c(=O)c2cccn2c2ccccc21)NCc1ccccc1F | 18.4% (inactive) | –
40 | COc1ccc(N2CC(c3nc(-c4cc(OC)c(OC)c(OC)c4)no3)CC2=O)cc1Cl (stereo not given) | -13% (inactive) | –

Source: PubChem BioAssay AID651789 (National Center for Advancing Translational Sciences (NCATS), 2012)
